The panel holds about 83,000 compounds, 20% with a hit somewhere; the sample as a whole holds those more often.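 96-well plates, one dose, 48 hours. Percent growth reported; active if below 10.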 Active and inactive are the calls of the source.
Tests used:
Experiment in all cases: NCI-60 one-dose screen, 48 h (100 = growth as untreated, 0 = no growth, -100 = all killed)
Conditions in all cases: 10 µM unless noted
HT29 colon = system: HT29 colon
SNB-75 CNS = system: SNB-75 CNS
SNB-19 CNS = system: SNB-19 CNS
U251 CNS = system: U251 CNS
PC-3 prostate = system: PC-3 prostate
SK-MEL-5 melanoma = system: SK-MEL-5 melanoma
UACC-62 melanoma = system: UACC-62 melanoma
LOX IMVI melanoma = system: LOX IMVI melanoma
SK-MEL-28 melanoma = system: SK-MEL-28 melanoma
SK-MEL-2 melanoma = system: SK-MEL-2 melanoma
EKVX NSCLC = system: EKVX NSCLC
SN12C renal = system: SN12C renal
UO-31 renal = system: UO-31 renal
ACHN renal = system: ACHN renal
CAKI-1 renal = system: CAKI-1 renal
A498 renal = system: A498 renal
CCRF-CEM leukemia = system: CCRF-CEM leukemia
MOLT-4 leukemia = system: MOLT-4 leukemia
TK-10 renal = system: TK-10 renal

Measured: growth

O=S(=O)(c1ccc(NCSc2nc3ccccc3s2)cc1)c1ccc(NCSc2nc3ccccc3s2)cc1
inactive: HT29 colon 87.8% | SNB-75 CNS 81.6% | SNB-19 CNS 95.9% | U251 CNS 90.6% | PC-3 prostate 64.9% | SK-MEL-5 melanoma 97% | UACC-62 melanoma 83.5% | LOX IMVI melanoma 91.1% | SK-MEL-28 melanoma 110% | SK-MEL-2 melanoma 78.8% | EKVX NSCLC 101% | SN12C renal 95.5% | UO-31 renal 60.2% | ACHN renal 102% | CAKI-1 renal 95.4% | A498 renal 112% | CCRF-CEM leukemia 71.8% | MOLT-4 leukemia 76.9%

CCN(CC)c1ccc(/C=N/NC(=O)c2ccccc2Nc2ccnc(C(F)(F)F)c2)c(O)c1
inactive: HT29 colon 37.7% | SNB-75 CNS 43.8% | SNB-19 CNS 20.1% | U251 CNS 14.8% | UACC-62 melanoma 19.4% | SK-MEL-28 melanoma 47.9% | SK-MEL-2 melanoma 94.1% | EKVX NSCLC 30.5% | SN12C renal 22.2% | UO-31 renal 16% | TK-10 renal 33.3% | ACHN renal 11.9% | CAKI-1 renal 56.9% | A498 renal 47.8% | CCRF-CEM leukemia 14.5% | MOLT-4 leukemia 59.6%
active: SK-MEL-5 melanoma 3.96% | LOX IMVI melanoma 5.58%

CN(C)C(=S)NN=C(c1ccccn1)c1ccccn1
active: SNB-75 CNS -22.2% | SK-MEL-5 melanoma -19.8% | UACC-62 melanoma 9.88% | LOX IMVI melanoma 8.85% | EKVX NSCLC -15.7% | TK-10 renal 6.04% | A498 renal -11% | CCRF-CEM leukemia -34.3% | MOLT-4 leukemia -2.95%
inactive: HT29 colon 27.9% | SNB-19 CNS 32.7% | U251 CNS 18.1% | PC-3 prostate 37.7% | SK-MEL-28 melanoma 30.7% | SK-MEL-2 melanoma 13.4% | SN12C renal 28.5% | ACHN renal 16.8% | CAKI-1 renal 30%

CN1CCN(Cc2ccc(NC(=O)c3cncc(C#Cc4cnc(N)c5ccc(C#N)cc45)c3)cc2C(F)(F)F)CC1
inactive: SNB-19 CNS 25.8% | PC-3 prostate 27.4% | EKVX NSCLC 43.4%
active: HT29 colon -32.4% | SNB-75 CNS -20% | U251 CNS 3.03% | SK-MEL-5 melanoma -93.2% | UACC-62 melanoma -51.8% | LOX IMVI melanoma -95.8% | SK-MEL-28 melanoma -81% | SK-MEL-2 melanoma -62% | SN12C renal -81.1% | UO-31 renal -78.4% | TK-10 renal -2.47% | ACHN renal -92.5% | CAKI-1 renal -51.5% | CCRF-CEM leukemia 3.96% | MOLT-4 leukemia 2.26%

CN1C(=O)N(C)C2C1NN=c1s/c(=C\c3ccccc3F)c(=O)n12 (stereo unspecified)
inactive: SNB-19 CNS 24.1% | U251 CNS 14.5% | PC-3 prostate 27.4% | SK-MEL-5 melanoma 16.7% | UACC-62 melanoma 21% | LOX IMVI melanoma 20.6% | SK-MEL-28 melanoma 47.1% | SK-MEL-2 melanoma 42.5% | EKVX NSCLC 48.3% | SN12C renal 26% | UO-31 renal 42.6% | TK-10 renal 63.1% | ACHN renal 36.8% | CAKI-1 renal 31.4% | CCRF-CEM leukemia 11% | MOLT-4 leukemia 15.8%
active: HT29 colon 2.25% | SNB-75 CNS -4.89% | A498 renal 1.45%

Cc1ccccc1NC(=O)Cn1cc(CN2CCN(c3ccnc4cc(Cl)ccc34)CC2)nn1
active: CCRF-CEM leukemia -33.5%
inactive: HT29 colon 105% | SNB-75 CNS 85.8% | SNB-19 CNS 93.3% | U251 CNS 100% | PC-3 prostate 81.4% | SK-MEL-5 melanoma 91.2% | UACC-62 melanoma 84.3% | LOX IMVI melanoma 97.7% | SK-MEL-28 melanoma 100% | SK-MEL-2 melanoma 110% | EKVX NSCLC 97.1% | UO-31 renal 71.1% | TK-10 renal 102% | ACHN renal 95% | CAKI-1 renal 80.3% | A498 renal 84.8% | MOLT-4 leukemia 45.3%

CCN1CCN(CCOc2ccc(CNc3ccc4nc(CCC5CCCCC5)[nH]c4c3)cc2)CC1
inactive: SNB-75 CNS 79.8% | SNB-19 CNS 39.3% | PC-3 prostate 42% | EKVX NSCLC 71.3% | SN12C renal 67.8% | TK-10 renal 81.2% | ACHN renal 40.9% | A498 renal 43.9% | MOLT-4 leukemia 20%
active: HT29 colon 8.35% | U251 CNS -19.7% | SK-MEL-5 melanoma -96.5% | UACC-62 melanoma -16.4% | LOX IMVI melanoma -78.6% | SK-MEL-28 melanoma -88% | SK-MEL-2 melanoma -3.49% | UO-31 renal -24.9% | CAKI-1 renal 0.23% | CCRF-CEM leukemia 8.27%

O=C(/C=C/C12c3ccccc3C(c3ccccc31)C1C(=O)NC(=O)C12)c1cccs1 (stereo unspecified)
inactive: HT29 colon 22.6% | SNB-75 CNS 17.1% | SNB-19 CNS 39.2% | U251 CNS 15.8% | PC-3 prostate 33.6% | SK-MEL-5 melanoma 54.8% | UACC-62 melanoma 37.2% | LOX IMVI melanoma 28.6% | SK-MEL-28 melanoma 45.8% | SK-MEL-2 melanoma 38.5% | EKVX NSCLC 50.3% | SN12C renal 36.4% | UO-31 renal 42.6% | TK-10 renal 48.7% | ACHN renal 45.8% | CAKI-1 renal 52.2% | A498 renal 46.9% | MOLT-4 leukemia 10.5%
active: CCRF-CEM leukemia 0.0532%

N/C(=N\c1nc2ccccc2s1)NC(=O)Nc1ccccc1
inactive: HT29 colon 14.3% | SNB-75 CNS 31.4% | SNB-19 CNS 32.1% | U251 CNS 21% | PC-3 prostate 57.1% | SK-MEL-5 melanoma 32.5% | UACC-62 melanoma 21% | LOX IMVI melanoma 34.7% | SK-MEL-28 melanoma 72.3% | SK-MEL-2 melanoma 30.2% | EKVX NSCLC 54% | SN12C renal 29% | UO-31 renal 46.3% | TK-10 renal 75.3% | ACHN renal 55.7% | CAKI-1 renal 44.3% | A498 renal 42.7% | CCRF-CEM leukemia 12.5% | MOLT-4 leukemia 27.8%

O=C(/C=C/c1ccc(Cl)cc1)c1ccc(-n2cc(CN3CCN(c4cc5c(cc4F)c(=O)c(C(=O)O)cn5C4CC4)CC3)nn2)cc1
inactive: HT29 colon 78.2% | SNB-75 CNS 91.6% | SNB-19 CNS 84.1% | U251 CNS 68.6% | PC-3 prostate 89% | SK-MEL-5 melanoma 81.6% | UACC-62 melanoma 74.6% | LOX IMVI melanoma 56.9% | SK-MEL-28 melanoma 85.4% | SK-MEL-2 melanoma 99.1% | EKVX NSCLC 96.6% | SN12C renal 58.2% | UO-31 renal 65.1% | TK-10 renal 92.4% | ACHN renal 89.9% | CAKI-1 renal 75.5% | A498 renal 60.5% | CCRF-CEM leukemia 74.6% | MOLT-4 leukemia 81.7%

C1=C2CCCC3=Cc4ccccc4OC23Oc2ccccc21
inactive: SNB-75 CNS 23% | SNB-19 CNS 27.4% | U251 CNS 26.5% | PC-3 prostate 34.7% | SK-MEL-5 melanoma 20% | UACC-62 melanoma 14.5% | LOX IMVI melanoma 23% | SK-MEL-28 melanoma 54.2% | SK-MEL-2 melanoma 36% | EKVX NSCLC 57.8% | SN12C renal 34.4% | UO-31 renal 43.3% | TK-10 renal 55.4% | ACHN renal 47.3% | CAKI-1 renal 27.2% | CCRF-CEM leukemia 18.3% | MOLT-4 leukemia 17.5%
active: HT29 colon 5.93% | A498 renal 5.61%

CCOc1ccccc1NC(=O)CCC(=O)OC
inactive: HT29 colon 89.7% | SNB-75 CNS 75.7% | SNB-19 CNS 111% | U251 CNS 105% | PC-3 prostate 93.5% | SK-MEL-5 melanoma 99.7% | UACC-62 melanoma 106% | LOX IMVI melanoma 102% | SK-MEL-28 melanoma 101% | SK-MEL-2 melanoma 121% | EKVX NSCLC 94.3% | SN12C renal 108% | UO-31 renal 81.8% | TK-10 renal 98.7% | ACHN renal 106% | CAKI-1 renal 92.4% | A498 renal 100% | CCRF-CEM leukemia 108% | MOLT-4 leukemia 94.8%

COC(=O)CCc1c(/C=C2\N=C(c3ccc[nH]3)C=C2OC)[nH]c(C)c1C(=O)OCc1ccccc1
inactive: SNB-19 CNS 39.3% | SK-MEL-28 melanoma 16.8% | EKVX NSCLC 27.4% | SN12C renal 15.8% | TK-10 renal 18.4% | A498 renal 15.1% | MOLT-4 leukemia 16.9%
active: HT29 colon 9.15% | SNB-75 CNS -17.6% | U251 CNS 3.55% | PC-3 prostate 6.14% | SK-MEL-5 melanoma -52.4% | UACC-62 melanoma -29.2% | LOX IMVI melanoma -52.7% | SK-MEL-2 melanoma -27.8% | UO-31 renal -67.2% | ACHN renal 4.36% | CAKI-1 renal -3.87% | CCRF-CEM leukemia 1.47%

C#C[C@]1(O)CC[C@H]2[C@@H]3CC=C4c5sc(-c6ccccc6)nc5CC[C@]4(C)[C@H]3CC[C@@]21C
inactive: HT29 colon 74.2% | SNB-19 CNS 88% | U251 CNS 69.8% | PC-3 prostate 65.7% | SK-MEL-5 melanoma 97.4% | UACC-62 melanoma 91.6% | LOX IMVI melanoma 74.9% | SK-MEL-28 melanoma 61.2% | SK-MEL-2 melanoma 92% | EKVX NSCLC 92.8% | SN12C renal 88.2% | TK-10 renal 126% | ACHN renal 85.6% | CAKI-1 renal 55.2% | A498 renal 91% | CCRF-CEM leukemia 67.4% | MOLT-4 leukemia 63.8%

COc1ccc(NC(=O)CSc2oc(-c3ccccc3)nc2S(=O)(=O)c2ccc(Cl)cc2)c(OC)c1
inactive: HT29 colon 70.3% | SNB-19 CNS 55.4% | U251 CNS 50.6% | PC-3 prostate 61% | SK-MEL-5 melanoma 66.3% | UACC-62 melanoma 41.4% | LOX IMVI melanoma 76.1% | SK-MEL-28 melanoma 67.1% | SK-MEL-2 melanoma 66.4% | EKVX NSCLC 74.7% | SN12C renal 75.8% | UO-31 renal 61.6% | TK-10 renal 67.1% | ACHN renal 36.6% | CAKI-1 renal 86.1% | A498 renal 49.9% | MOLT-4 leukemia 73%
active: SNB-75 CNS -1.47%

CCCn1cnc2c(c1=N)C(c1ccc(Cl)cc1)c1sc3c(F)cccc3c1O2 (stereo unspecified)
inactive: HT29 colon 20.8% | SNB-75 CNS 90.2% | SNB-19 CNS 87.5% | U251 CNS 59.8% | PC-3 prostate 65.8% | SK-MEL-5 melanoma 63.7% | UACC-62 melanoma 85.4% | LOX IMVI melanoma 82.3% | SK-MEL-28 melanoma 80.1% | SK-MEL-2 melanoma 103% | EKVX NSCLC 80% | SN12C renal 69.3% | UO-31 renal 50.5% | TK-10 renal 102% | ACHN renal 84.1% | CAKI-1 renal 70.6% | A498 renal 94.7% | CCRF-CEM leukemia 64.4% | MOLT-4 leukemia 56.7%

— PubChem BioAssay (NCI)
